Active and inactive are the calls of the source. The call rests on the fitted dose curve; in most records, active means well fitted curve in the direction sought with a large enough effect in the repeat runs; inconclusive means weak or mixed curves; inactive means flat fitted curve, though single readings scatter.
Assay: qHTS assay to test for compound auto fluorescence at 590 nm (red) in HepG2 cells (AID 720674)
Settings: HepG2 autofluorescence, red 540/590 nm, 1 h; series mostly up to 46 µM; fluorescence, relative to Rose Bengal: at the top concentration
Excerpt: U.S. Tox21 Program National Center for Advancing Translational Sciences [NCATS] NIH Chemical Genomics Center [NCGC] U.S. Environmental Protection Agency [EPA] National Institutes of Environmental Health Sciences [NIEHS] National Toxicology Program [NTP] U.S. Food and Drug Administration [FDA] Tox21 Assay Overview: Compound auto fluorescence often interferes with screening of the compound library against various biological targets and signaling pathways. Some of these compounds may have fluorophoric properties. Such properties may interfere with the assay outputs resulting in false positives and/or negatives. To decrease such complications and ensure the compound activities are relevant in terms of biological response, the Tox21 10K compound library was screened for auto fluorescence. From the fluorophores used as reporter signals in our screening assays, the auto fluorescence equivalencies of compounds against three fluorophores have been evaluated: Triamterene, Fluorescein and Rose Bengal sodium for blue, green and red fluorescence, respectively. The fluorescence intensities were measured using Excitation/Emission wavelengths at 405/460nm, 485/535nm and 540/590nm for blue, green and red labels, respectively. This assay includes the red fluorescence data.
Tox21 Assay Protocol Summary: 2,000 HepG2 cells in 5 uL of culture medium (MEM containing 10% FBS) per well were dispensed into black wall/clear bottom 1536-well plates using a Multidrop Combi Dispenser (ThermoFisher Scientific, Waltham, MA). The assay plates were incubated overnight at 37 C to allow cell attachment to the well bottom, followed by the transfer of 23 nL compound or DMSO vehicle by a pintool work station (Kalypsys , San Diego, CA). After the assay plates were incubated for 1 hr at 37 C and 5% CO2, fluorescence intensities in the assay plates were measured by an Envision (PerkinElmer, Shelton, CT) plate reader using three labels for measuring blue, green and red fluorescence at […] 460, 535 and 590 nm respectively.
On the % scale 0 is the no-effect control and ±100 the full control effect.

SMILES	fluorescence, relative to Rose Bengal	Potency
CCC(=O)OCC(=O)[C@@]1(OC(=O)CC)[C@@H](C)C[C@H]2[C@@H]3CCC4=CC(=O)C=C[C@]4(C)[C@@]3(F)[C@@H](O)C[C@@]21C	0.495% (inactive)	–
CC1(C)[C@@H]2CC[C@@]1(C)[C@H](OC(=O)CSC#N)C2	0.595% (inactive)	–
O=C1NCCN1c1ncc([N+](=O)[O-])s1	-0.076% [at 18.6 µM] (inactive)	–
CCCCCCCCCCCCCCCCSCC(COC)COP(=O)([O-])OCC[N+](C)(C)C (stereo not given)	0.398% (inactive)	–
CNCC(O)c1ccc(OC(=O)C(C)(C)C)c(OC(=O)C(C)(C)C)c1 (stereo not given)	-0.179% [at 18.6 µM] (inactive)	–
O=C(NNCNNC(=O)c1ccncc1)c1ccncc1	-0.206% (inactive)	–
CC(=O)O[C@]1(C(C)=O)CC[C@H]2[C@@H]3CCC4=CC(=O)CC[C@]4(C)[C@@]3(F)[C@@H](O)C[C@@]21C	0.163% (inactive)	–
CCCCCCCCCCCCCCCCCCCCCCO	0.114% (inactive)	–
NCCC[C@H](N)C(=O)O	-0.279% (inactive)	–
NC(Cc1ccccc1)C(=O)O (stereo not given)	-0.225% (inactive)	–
COC(=O)[C@H]1[C@H]2C[C@@H]3c4[nH]c5ccccc5c4CCN3C[C@H]2C[C@@H](OC(=O)c2cc(OC)c(OC)c(OC)c2)[C@@H]1OC	–	inactive
CO[C@H]1C[C@H](O[C@H]2[C@H](C)O[C@@H](O[C@@H]3/C(C)=C/C[C@@H]4C[C@@H](C[C@]5(C=C[C@H](C)[C@@H](C6CCCCC6)O5)O4)OC(=O)[C@@H]4C=C(C)[C@@H](O)[C@H]5OC/C(=C\C=C\[C@@H]3C)[C@]54O)C[C@@H]2OC)O[C@@H](C)[C@@H]1O	0.318% (inactive)	–
CS(=O)(=O)Nc1cc2occ(NC=O)c(=O)c2cc1Oc1ccccc1	0.163% (inactive)	–
CC(C)=CCC/C(C)=C/C=C/C(C)=C/C=C/C(C)=C/C=C/C=C(C)/C=C/C=C(C)/C=C/C=C(\C)CCC=C(C)C	-0.69% (inactive)	–
CCCCCCOc1ccc(C(=N)N(CCCC)CCCC)c2ccccc12	0.222% (inactive)	–
CO[C@@]1(NC(=O)C2SC(=C(C(N)=O)C(=O)O)S2)C(=O)N2C(C(=O)O)=C(CSc3nnnn3C)CS[C@@H]21 (stereo not given in full)	-0.278% [at 18.6 µM] (inactive)	–
CC[C@H]1OC(=O)[C@H](C)[C@@H](O[C@H]2C[C@@](C)(OC)[C@@H](O)[C@H](C)O2)[C@H](C)[C@@H](O[C@@H]2O[C@H](C)C[C@H](N(C)C)[C@H]2O)[C@](C)(O)C[C@@H](C)[C@@H]2N[C@@H](COCCOC)O[C@@H]([C@H]2C)[C@]1(C)O	0.159% (inactive)	–
CCC(=O)OCC(=O)[C@@]1(OC(=O)CC)[C@H](C)C[C@H]2[C@@H]3CCC4=CC(=O)C=C[C@]4(C)[C@@]3(F)[C@@H](O)C[C@@]21C	0.0708% (inactive)	–
CCN(CC)CCOC(=O)c1ccc(N)cc1Cl	0.157% (inactive)	–
CC[N+](C)(C)Cc1ccccc1Br	0.628% [at 18.6 µM] (inactive)	–

SMILES	fluorescence, relative to Rose Bengal	Potency
CCC(Cc1c(I)cc(I)c(O)c1I)C(=O)O (stereo not given)	0.138% (inactive)	–
C#C[C@]1(OC(C)=O)CC[C@H]2[C@@H]3CCC4=CC(=O)CC[C@@H]4[C@H]3CC[C@@]21C	0.0819% (inactive)	–
COc1ccc(-c2noc(CC(=O)O)c2-c2ccc(OC)cc2)cc1	0.449% (inactive)	–
O=C(COc1ccc(Cl)cc1)OCCNC12CC3CC(CC(C3)C1)C2	0.487% (inactive)	–
Cn1nnnc1SCC1=C(C(=O)O)N2C(=O)[C@@H](NC(=O)[C@H](O)c3ccccc3)[C@H]2SC1	-0.771% [at 18.6 µM] (inactive)	–
CC[C@H]1NC(=O)[C@@H](NC(=O)c2ncccc2O)[C@@H](C)OC(=O)[C@H](c2ccccc2)NC(=O)[C@@H]2CC(=O)CCN2C(=O)[C@H](Cc2ccccc2)N(C)C(=O)[C@@H]2CCCN2C1=O	-0.651% (inactive)	–
CNC(=O)[C@H](Cc1c[nH]c2ccccc12)NC(=O)[C@@H](CC(=O)NO)CC(C)C	-0.526% (inactive)	–
Nc1c(Br)cc(Br)cc1CNC1CCC(O)CC1 (stereo not given)	-0.2% (inactive)	–
O=C(OCc1ccccc1)c1cccnc1	-0.0588% (inactive)	–
COc1cc(Br)c(C[N+]2(CCOCCC3CCC4CC3C4(C)C)CCOCC2)cc1OC (stereo not given)	-0.0862% (inactive)	–
O=C1CCC(=O)N1CO	0.0701% (inactive)	–
O=C(Nc1ccc(/C=C/c2ccc(NC(=O)c3cc(S(=O)(=O)O)c4cccnc4c3O)cc2S(=O)(=O)O)c(S(=O)(=O)O)c1)c1cc(S(=O)(=O)O)c2cccnc2c1O	0.147% (inactive)	–
COc1cc(NCCCC(C)N)c2ncccc2c1 (stereo not given)	-0.261% (inactive)	–
COCC1=C(C(=O)OC(C)OC(=O)OC(C)C)N2C(=O)[C@@H](NC(=O)/C(=N\OC)c3csc(N)n3)[C@H]2SC1 (stereo not given in full)	–	inactive
CO/N=C(\C(=O)N[C@@H]1C(=O)N2C(C(=O)O)=C(CSC(=O)c3ccco3)CS[C@H]12)c1csc(N)n1	0.173% (inactive)	–
COc1cc(C[C@@H]2NCCc3cc(O)c(O)cc32)cc(OC)c1OC	0.248% (inactive)	–
CN[C@H]1CCc2cc(OC)c(OC)c(OC)c2-c2ccc(OC)c(=O)cc21	-0.608% (inactive)	–
CC(C)CN(C[C@@H](O)[C@H](Cc1ccccc1)NC(=O)O[C@@H]1CCOC1)S(=O)(=O)c1ccc(N)cc1	-0.337% (inactive)	–
CC(C)(C)NCC(O)CSc1nc(-c2ccc(C(N)=O)s2)cs1 (stereo not given)	0.126% (inactive)	–
CC(CN1c2ccccc2Sc2ccc(S(=O)(=O)N(C)C)cc21)N(C)C (stereo not given)	0.367% (inactive)	–
